Our source for the binding signal values is PMC7862700, “An all-to-all approach to the identification of sequence-specific readers for epigenetic DNA modifications on cytosine”.

Holding throughout (assay): DAPPL (digital affinity profiling via proximity ligation, sequencing); 10 mM Tris-HCl pH 7.5, 50 mM NaCl, 1 mM DTT, 4% glycerol, room temperature, 30 min; GST-TFs on glutathione beads, 16-mer random dsDNA library, 0.1% formaldehyde crosslink after washing; high values mean tight binding
One experiment deals with T1, FEV (Homo sapiens, UniProt Q99581 1-238).
T1 sequence: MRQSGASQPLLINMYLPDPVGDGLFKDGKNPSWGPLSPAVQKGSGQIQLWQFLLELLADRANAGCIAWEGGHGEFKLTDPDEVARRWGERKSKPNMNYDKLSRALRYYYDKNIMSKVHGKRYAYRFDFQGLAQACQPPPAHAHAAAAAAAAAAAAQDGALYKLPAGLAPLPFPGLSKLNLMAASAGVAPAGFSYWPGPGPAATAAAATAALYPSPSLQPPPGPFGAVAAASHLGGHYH
Particulars: protein: recombinant; tags: N-terminal GST; dsDNA, one strand shown. In a few lines:
(§1)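 Binding signal is each hexamer's read frequency for a factor divided by its frequency in the tag-only sample. The factors were GST-fused human transcription factors from yeast, captured on glutathione beads, DNA-barcoded and pooled with that sample. Pools were incubated with 200 nmole of a random double-stranded 16-mer DNA library in Tris/NaCl/DTT/glycerol buffer at room temperature for 30 min, then washed, crosslinked with 0.1% formaldehyde, proximity-ligated with BsaI/T4 ligase (1 h, 37 °C), PCR-amplified and sequenced on an Illumina NextSeq500.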

Another experiment addresses ETV5 (Homo sapiens, UniProt P41161 1-510). Particulars: protein: recombinant; tags: N-terminal GST; dsDNA, one strand shown. The gist of the method: as §1
A further experiment addresses HSF1 (Homo sapiens, UniProt Q00613 1-529). Conditions: protein: recombinant; tags: N-terminal GST; chain copies: 3; dsDNA, one strand shown. The gist of the method:
as §1

For the next experiment, the target named is T2, SPIC (Homo sapiens, UniProt Q8N5J4 1-248).
T2 sequence: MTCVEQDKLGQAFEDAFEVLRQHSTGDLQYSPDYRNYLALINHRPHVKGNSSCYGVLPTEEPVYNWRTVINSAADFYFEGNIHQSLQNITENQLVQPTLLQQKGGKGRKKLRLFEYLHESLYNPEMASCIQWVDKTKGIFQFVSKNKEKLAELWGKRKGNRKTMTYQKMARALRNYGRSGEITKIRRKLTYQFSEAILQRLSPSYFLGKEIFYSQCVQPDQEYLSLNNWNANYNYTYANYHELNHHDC
Conditions: protein: recombinant; tags: N-terminal GST; dsDNA, one strand shown. The gist of the method:
as §1

Another experiment concerns the target ELF4 (Homo sapiens, UniProt Q99607 1-663). Particulars: protein: recombinant; tags: N-terminal GST; dsDNA, one strand shown. The gist of the method:
as §1

The target in the next experiment is T3, ELK4 (Homo sapiens, UniProt P28324-2 1-405).
T3 sequence: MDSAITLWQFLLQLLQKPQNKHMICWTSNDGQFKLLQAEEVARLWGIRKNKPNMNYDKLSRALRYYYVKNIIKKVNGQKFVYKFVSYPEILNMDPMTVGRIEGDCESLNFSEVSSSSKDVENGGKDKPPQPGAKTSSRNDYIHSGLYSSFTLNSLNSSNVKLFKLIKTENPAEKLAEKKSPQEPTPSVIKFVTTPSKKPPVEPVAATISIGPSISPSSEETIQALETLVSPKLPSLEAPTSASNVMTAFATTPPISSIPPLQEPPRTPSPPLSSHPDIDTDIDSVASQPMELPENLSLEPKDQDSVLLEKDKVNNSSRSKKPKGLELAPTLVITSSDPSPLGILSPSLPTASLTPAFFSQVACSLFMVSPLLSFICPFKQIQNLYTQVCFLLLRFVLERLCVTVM
Particulars: protein: recombinant; tags: N-terminal GST; dsDNA, one strand shown. In a few lines: as §1

In the next experiment the target is T4, ETV2 (Homo sapiens, UniProt O00321 1-342).
T4 sequence: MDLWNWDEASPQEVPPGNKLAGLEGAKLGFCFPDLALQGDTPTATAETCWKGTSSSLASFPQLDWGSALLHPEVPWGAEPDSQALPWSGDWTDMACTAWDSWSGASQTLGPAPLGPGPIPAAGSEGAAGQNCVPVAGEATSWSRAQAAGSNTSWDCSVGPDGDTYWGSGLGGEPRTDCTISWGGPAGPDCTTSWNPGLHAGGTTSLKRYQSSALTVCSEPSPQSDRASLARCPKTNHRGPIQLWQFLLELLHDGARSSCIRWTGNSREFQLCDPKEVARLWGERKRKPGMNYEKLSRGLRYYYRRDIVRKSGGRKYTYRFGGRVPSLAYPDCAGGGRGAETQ
Conditions: protein: recombinant; tags: N-terminal GST; dsDNA, one strand shown. In a few lines:
as §1

Another experiment deals with T5, ELF3 (Homo sapiens, UniProt P78545 1-371).
T5 sequence: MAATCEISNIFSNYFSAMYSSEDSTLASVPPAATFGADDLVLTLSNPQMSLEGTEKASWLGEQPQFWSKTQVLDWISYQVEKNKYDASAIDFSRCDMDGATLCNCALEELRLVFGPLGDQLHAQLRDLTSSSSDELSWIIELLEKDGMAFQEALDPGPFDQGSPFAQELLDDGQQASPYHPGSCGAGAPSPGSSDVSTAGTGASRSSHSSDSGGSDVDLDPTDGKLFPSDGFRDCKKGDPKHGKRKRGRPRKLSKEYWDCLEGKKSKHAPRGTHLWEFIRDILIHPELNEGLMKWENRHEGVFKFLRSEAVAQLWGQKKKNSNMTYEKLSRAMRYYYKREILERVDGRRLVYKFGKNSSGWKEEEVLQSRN
Conditions: protein: recombinant; tags: N-terminal GST; dsDNA, one strand shown. The gist of the method:
as §1

The target in a further experiment is CRX (Homo sapiens, UniProt O43186 1-299). Particulars: protein: recombinant; tags: N-terminal GST; dsDNA, one strand shown. The gist of the method: as §1
The target of a further experiment is ETV1 (Homo sapiens, UniProt P50549 1-477). Conditions: protein: recombinant; tags: N-terminal GST; dsDNA, one strand shown. In a few lines:
as §1

The target in the next experiment is T6, ERF (Homo sapiens, UniProt P50548 1-548).
T6 sequence: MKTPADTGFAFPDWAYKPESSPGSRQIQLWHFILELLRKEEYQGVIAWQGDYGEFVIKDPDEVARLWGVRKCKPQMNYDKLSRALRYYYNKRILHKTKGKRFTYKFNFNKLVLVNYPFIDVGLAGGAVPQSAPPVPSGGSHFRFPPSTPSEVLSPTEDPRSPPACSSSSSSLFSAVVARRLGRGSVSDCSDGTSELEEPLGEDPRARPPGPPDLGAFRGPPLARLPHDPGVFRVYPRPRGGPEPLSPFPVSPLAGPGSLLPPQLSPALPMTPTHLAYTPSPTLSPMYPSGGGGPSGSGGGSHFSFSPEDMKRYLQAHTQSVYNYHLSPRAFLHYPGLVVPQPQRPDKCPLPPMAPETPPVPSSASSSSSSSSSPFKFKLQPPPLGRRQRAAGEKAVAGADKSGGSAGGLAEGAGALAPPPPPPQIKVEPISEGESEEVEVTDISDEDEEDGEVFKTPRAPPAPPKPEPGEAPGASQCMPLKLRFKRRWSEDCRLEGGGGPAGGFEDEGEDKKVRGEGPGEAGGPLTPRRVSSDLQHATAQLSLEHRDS
Particulars: protein: recombinant; tags: N-terminal GST; dsDNA, one strand shown. The gist of the method: as §1

Another experiment addresses T7, ETV3L (Homo sapiens, UniProt Q6ZN32 1-361).
T7 sequence: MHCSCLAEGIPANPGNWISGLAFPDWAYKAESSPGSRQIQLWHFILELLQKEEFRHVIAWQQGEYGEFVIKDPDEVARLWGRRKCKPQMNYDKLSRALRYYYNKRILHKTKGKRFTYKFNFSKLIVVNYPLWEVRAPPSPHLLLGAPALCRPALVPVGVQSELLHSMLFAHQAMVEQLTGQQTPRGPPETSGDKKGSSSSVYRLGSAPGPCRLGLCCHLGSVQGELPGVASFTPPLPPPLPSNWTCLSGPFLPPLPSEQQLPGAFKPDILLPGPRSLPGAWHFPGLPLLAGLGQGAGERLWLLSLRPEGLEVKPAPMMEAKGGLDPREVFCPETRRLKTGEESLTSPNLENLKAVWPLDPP
Particulars: protein: recombinant; tags: N-terminal GST; dsDNA, one strand shown. The gist of the method: as §1

The next experiment addresses T8, ETS2 (Homo sapiens, UniProt P15036 1-469).
T8 sequence: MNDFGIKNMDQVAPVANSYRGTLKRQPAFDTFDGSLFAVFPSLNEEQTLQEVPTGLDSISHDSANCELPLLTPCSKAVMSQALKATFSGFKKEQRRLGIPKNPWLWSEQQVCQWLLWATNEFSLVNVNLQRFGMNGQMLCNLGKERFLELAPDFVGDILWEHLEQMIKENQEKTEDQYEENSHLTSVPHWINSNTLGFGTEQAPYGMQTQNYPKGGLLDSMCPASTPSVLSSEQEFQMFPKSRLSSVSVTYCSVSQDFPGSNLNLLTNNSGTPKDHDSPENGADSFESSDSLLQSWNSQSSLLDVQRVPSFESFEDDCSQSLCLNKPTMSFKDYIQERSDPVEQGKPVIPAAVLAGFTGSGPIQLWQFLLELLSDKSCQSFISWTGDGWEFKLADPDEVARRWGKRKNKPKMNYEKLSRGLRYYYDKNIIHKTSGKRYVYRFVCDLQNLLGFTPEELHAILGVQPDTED
Particulars: protein: recombinant; tags: N-terminal GST; dsDNA, one strand shown. In a few lines:
as §1

A further experiment addresses T9, SPDEF (Homo sapiens, UniProt O95238 1-335).
T9 sequence: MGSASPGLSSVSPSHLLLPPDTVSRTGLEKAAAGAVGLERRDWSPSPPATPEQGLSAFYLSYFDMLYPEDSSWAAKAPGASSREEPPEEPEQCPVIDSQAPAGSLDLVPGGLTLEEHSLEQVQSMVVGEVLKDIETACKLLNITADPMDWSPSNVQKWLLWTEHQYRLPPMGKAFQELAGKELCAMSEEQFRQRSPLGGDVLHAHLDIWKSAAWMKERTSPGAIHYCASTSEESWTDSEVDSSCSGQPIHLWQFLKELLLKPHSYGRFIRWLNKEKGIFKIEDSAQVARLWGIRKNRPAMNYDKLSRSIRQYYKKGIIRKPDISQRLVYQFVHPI
Conditions: protein: recombinant; tags: N-terminal GST; dsDNA, one strand shown. The gist of the method:
as §1

The target in another experiment is T10, ETV7 (Homo sapiens, UniProt Q9Y603 1-341).
T10 sequence: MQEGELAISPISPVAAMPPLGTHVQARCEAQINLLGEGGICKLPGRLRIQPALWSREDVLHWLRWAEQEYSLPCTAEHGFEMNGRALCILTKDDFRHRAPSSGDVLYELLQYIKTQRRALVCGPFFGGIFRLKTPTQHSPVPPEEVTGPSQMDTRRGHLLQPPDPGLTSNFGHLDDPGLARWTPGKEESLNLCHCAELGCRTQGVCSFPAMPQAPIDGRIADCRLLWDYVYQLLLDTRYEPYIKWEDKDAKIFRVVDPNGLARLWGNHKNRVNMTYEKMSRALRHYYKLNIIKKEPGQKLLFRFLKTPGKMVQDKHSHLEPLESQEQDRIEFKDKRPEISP
Conditions: protein: recombinant; tags: N-terminal GST; dsDNA, one strand shown. The gist of the method: as §1

In the next experiment the target is T11, ELF5 (Homo sapiens, UniProt Q9UKW6-2 1-255).
T11 sequence: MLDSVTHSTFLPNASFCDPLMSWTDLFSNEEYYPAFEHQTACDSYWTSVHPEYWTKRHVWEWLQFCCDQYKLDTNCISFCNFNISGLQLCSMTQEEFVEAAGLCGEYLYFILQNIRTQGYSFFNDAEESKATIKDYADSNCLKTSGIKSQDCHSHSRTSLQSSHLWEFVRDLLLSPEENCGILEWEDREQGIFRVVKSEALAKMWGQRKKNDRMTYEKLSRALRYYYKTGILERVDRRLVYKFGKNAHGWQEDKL
Particulars: protein: recombinant; tags: N-terminal GST; dsDNA, one strand shown. The gist of the method: as §1

A further experiment addresses T12, ETV3 (Homo sapiens, UniProt P41162-2 1-143).
T12 sequence: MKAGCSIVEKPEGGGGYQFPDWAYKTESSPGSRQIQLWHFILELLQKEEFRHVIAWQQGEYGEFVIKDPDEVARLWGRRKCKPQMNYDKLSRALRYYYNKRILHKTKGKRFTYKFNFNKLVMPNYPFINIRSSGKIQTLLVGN
Particulars: protein: recombinant; tags: N-terminal GST; dsDNA, one strand shown. The gist of the method:
as §1

The target in the next experiment is ETV6 (Homo sapiens, UniProt P41212 1-452). Conditions: protein: recombinant; tags: N-terminal GST; dsDNA, one strand shown. The gist of the method: as §1
ETV6, sequence (P41212 whole entry): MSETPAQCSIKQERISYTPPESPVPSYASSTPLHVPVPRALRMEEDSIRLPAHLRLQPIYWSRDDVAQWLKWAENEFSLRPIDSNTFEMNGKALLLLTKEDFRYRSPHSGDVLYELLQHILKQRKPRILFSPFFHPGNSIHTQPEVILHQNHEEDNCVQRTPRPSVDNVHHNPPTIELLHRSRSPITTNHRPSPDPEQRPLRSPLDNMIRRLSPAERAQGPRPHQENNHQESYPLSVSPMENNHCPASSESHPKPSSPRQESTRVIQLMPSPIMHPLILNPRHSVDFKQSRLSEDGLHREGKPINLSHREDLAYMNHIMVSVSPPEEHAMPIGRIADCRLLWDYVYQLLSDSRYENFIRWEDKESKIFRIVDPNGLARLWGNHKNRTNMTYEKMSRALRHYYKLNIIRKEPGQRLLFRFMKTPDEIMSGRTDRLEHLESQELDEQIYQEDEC

ETV1, sequence (P50549 whole entry): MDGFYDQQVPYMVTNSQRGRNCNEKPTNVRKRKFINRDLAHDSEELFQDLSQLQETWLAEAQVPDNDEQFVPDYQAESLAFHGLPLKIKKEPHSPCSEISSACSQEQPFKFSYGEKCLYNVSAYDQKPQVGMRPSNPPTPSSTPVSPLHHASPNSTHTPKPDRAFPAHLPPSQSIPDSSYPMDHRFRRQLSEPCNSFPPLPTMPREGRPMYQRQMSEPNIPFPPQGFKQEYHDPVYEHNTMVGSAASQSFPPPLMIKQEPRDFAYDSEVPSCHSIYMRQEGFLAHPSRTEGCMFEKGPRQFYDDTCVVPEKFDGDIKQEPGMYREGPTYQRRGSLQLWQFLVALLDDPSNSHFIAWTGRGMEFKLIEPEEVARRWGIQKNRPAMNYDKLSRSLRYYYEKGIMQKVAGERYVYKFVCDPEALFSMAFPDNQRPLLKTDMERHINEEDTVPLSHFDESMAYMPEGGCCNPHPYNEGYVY
HSF1, sequence (Q00613 whole entry): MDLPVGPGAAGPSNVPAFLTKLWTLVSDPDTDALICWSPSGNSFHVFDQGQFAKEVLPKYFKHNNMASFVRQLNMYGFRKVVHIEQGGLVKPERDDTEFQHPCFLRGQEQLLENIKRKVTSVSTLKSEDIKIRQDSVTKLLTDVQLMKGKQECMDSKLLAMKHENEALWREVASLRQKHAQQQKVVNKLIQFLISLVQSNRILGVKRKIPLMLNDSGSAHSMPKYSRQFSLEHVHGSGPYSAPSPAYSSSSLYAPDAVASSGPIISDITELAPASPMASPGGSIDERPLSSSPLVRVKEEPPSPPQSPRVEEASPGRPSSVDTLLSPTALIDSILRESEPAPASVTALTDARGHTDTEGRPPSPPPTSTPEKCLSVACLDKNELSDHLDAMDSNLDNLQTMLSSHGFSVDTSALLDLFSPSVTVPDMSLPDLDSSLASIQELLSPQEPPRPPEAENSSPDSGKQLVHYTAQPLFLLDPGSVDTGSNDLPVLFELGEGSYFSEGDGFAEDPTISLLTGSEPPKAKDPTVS
ELF4, sequence (Q99607 whole entry): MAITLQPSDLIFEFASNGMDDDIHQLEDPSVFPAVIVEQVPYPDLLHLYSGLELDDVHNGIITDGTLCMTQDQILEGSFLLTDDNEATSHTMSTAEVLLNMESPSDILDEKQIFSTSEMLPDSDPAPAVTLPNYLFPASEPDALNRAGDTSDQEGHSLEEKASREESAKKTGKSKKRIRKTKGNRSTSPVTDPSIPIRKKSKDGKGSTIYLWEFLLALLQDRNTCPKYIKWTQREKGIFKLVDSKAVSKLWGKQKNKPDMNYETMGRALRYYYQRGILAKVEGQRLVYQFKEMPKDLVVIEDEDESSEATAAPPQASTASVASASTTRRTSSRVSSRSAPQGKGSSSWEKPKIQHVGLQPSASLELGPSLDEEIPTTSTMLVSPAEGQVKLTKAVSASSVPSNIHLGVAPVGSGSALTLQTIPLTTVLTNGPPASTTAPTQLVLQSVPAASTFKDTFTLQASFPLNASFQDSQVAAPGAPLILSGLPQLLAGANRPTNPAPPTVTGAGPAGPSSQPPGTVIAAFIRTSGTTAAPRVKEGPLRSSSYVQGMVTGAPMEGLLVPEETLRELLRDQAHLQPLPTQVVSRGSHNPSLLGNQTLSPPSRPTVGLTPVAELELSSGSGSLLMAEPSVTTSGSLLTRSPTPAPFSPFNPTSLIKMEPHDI
CRX, sequence (O43186 whole entry): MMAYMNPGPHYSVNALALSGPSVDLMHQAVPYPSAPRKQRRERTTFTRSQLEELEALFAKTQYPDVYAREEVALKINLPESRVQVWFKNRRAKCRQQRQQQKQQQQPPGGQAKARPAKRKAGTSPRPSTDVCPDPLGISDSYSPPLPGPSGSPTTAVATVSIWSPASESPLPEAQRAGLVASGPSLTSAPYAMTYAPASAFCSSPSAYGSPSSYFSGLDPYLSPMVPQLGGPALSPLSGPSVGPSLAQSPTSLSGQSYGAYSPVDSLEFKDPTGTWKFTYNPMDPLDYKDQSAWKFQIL
ETV5, sequence (P41161 whole entry): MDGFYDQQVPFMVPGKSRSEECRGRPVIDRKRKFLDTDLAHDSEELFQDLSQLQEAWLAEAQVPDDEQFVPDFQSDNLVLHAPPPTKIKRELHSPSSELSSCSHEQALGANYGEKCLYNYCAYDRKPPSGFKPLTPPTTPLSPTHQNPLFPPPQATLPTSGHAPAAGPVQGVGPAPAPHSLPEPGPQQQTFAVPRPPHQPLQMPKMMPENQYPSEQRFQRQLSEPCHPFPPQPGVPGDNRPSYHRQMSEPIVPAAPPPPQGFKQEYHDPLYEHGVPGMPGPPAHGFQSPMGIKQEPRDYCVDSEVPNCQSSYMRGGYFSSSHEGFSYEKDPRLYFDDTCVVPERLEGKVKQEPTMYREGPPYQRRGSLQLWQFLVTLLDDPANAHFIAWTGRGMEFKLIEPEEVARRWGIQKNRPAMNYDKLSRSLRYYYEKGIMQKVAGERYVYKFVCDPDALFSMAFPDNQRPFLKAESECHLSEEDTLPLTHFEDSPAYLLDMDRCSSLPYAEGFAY

Consider CTTCGC, for which the binding signal with FEV is 1.41 fold enrichment (6-mer frequency, TF over GST control); with ETV5, 1.31 fold enrichment (6-mer frequency, TF over GST control); with HSF1, 1.63 fold enrichment (6-mer frequency, TF over GST control); in the experiment with SPIC, 1.18 fold enrichment (6-mer frequency, TF over GST control); in the experiment with ELF4, 1.45 fold enrichment (6-mer frequency, TF over GST control); in the experiment with ELK4, 1.32 fold enrichment (6-mer frequency, TF over GST control). The binding signal is 1.62 fold enrichment (6-mer frequency, TF over GST control) with ETV2; 1.37 fold enrichment (6-mer frequency, TF over GST control) in the experiment with ELF3; 1.24 fold enrichment (6-mer frequency, TF over GST control) with CRX; 1.52 fold enrichment (6-mer frequency, TF over GST control) with ETV1; 1.61 fold enrichment (6-mer frequency, TF over GST control) with ERF; 1.45 fold enrichment (6-mer frequency, TF over GST control) in the experiment with ETV3L. In addition, the binding signal in the experiment with ETS2 is 1.42 fold enrichment (6-mer frequency, TF over GST control); with SPDEF, 1.54 fold enrichment (6-mer frequency, TF over GST control); with ETV7, 1.38 fold enrichment (6-mer frequency, TF over GST control); with ELF5 it was 1.34 fold enrichment (6-mer frequency, TF over GST control); with ETV3, 1.43 fold enrichment (6-mer frequency, TF over GST control); with ETV6 it was 1.34 fold enrichment (6-mer frequency, TF over GST control).
